# PubChem BioAssay (Tox21)
# Values without a mark were called inactive. Records with an inconclusive call do not appear. A call without a number means that no potency is given here. Activity calls are given as the source filed them. Unless noted, the call rests on the fitted dose curve; in most records, active means well fitted curve in the direction sought with a large enough effect in the repeat runs; inconclusive means weak or mixed curves; inactive means no such curve, though single readings can be large; an effect the other way counts as inactive or inconclusive.
# Assays:
# [1] = Human pregnane X receptor (PXR) small molecule agonists, qHTS cell viability counter screen (AID 1346977); details: PXR-Luc HepG2 viability, CellTiter-Fluor, 24 h; series mostly up to 92.4 µM; further: nearly all actives have a fitted effect of over 50% in size; further: potency means the concentration at half of the fitted maximal effect
# Procedure, shortened: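 Tox21 qHTS format; PXR-Luc HepG2, 2,000/well, charcoal-stripped FBS 5%. Cpd exposure 24hr. Read: CellTiter-Fluor fluorescence, multiplexed with luciferase.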
# [2] = Caspase-3/7 induction in HepG2 cells by small molecules, qHTS assay (AID 1346978); details: HepG2 caspase-3/7 activation, Caspase-Glo luminescence, 17 h; series mostly up to 92.4 µM; further: nearly all actives have a fitted effect of over 15% in size
# Procedure, shortened: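 Wild-type HepG2 cells, 2,000/well, settled 5 hr at 37 C and 5% CO2, then compound-treated for 17 hr; caspase-3/7 activity read by luminescent Caspase-Glo 3/7 after 30 min at room temperature.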
# [3] = Caspase-3/7 induction in CHO-K1 cells by small molecules, qHTS cell viability counter screen (AID 1346979); details: CellTiter-Fluor fluorescence, 17 h; series mostly up to 92.4 µM; further: nearly all actives have a fitted effect of over 35% in size; further: potency means the concentration at half of the fitted maximal effect
# Procedure, shortened: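 CellTiter-Fluor viability check, qHTS format: wild-type CHO-K1, 16hr compound treatment, 1hr reagent incubation, fluorescence read.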
# [4] = Caspase-3/7 induction in HepG2 cells by small molecules, qHTS cell viability counter screen (AID 1346981); details: CellTiter-Fluor fluorescence, 17 h; series mostly up to 92.4 µM; further: nearly all actives have a fitted effect of over 30% in size
# Procedure, shortened: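 Cell viability is measured as a cytotoxicity counter screen alongside the Caspase-Glo 3/7 readout in identical wells. Wild-type HepG2 cells are treated with test compounds for 16 hr at 37 C before CellTiter-Fluor addition and a 1-hr incubation.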
# [5] = target: Nuclear receptor subfamily 1 group I member 2 (Homo sapiens) (UniProt O75469); assay: Human pregnane X receptor (PXR) small molecule agonists, qHTS assay (AID 1346982); details: PXR-Luc HepG2, CYP3A4 luciferase reporter, 24 h; series mostly up to 92.4 µM; further: nearly all actives have a fitted effect of over 35% in size; further: potency means the concentration at half of the fitted maximal effect
# Procedure, shortened: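 Cells: HepG2 stably carrying PXR-Luc. Medium held 5% charcoal-stripped FBS. Compounds in DMSO added after 5 hr plating, incubated 24 hr, then luminescence quantified with ONE-Glo.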
# [6] = target: Acetylcholinesterase (Homo sapiens) (UniProt P22303); assay: Acetylcholinesterase (AChE) small molecule antagonists: colormetric cell-based qHTS assay (AID 1347395; calls by dose curve; further: nearly all actives have a fitted effect of over 30% in size); details: SH-SY5Y cells AChE activity, colorimetric (Ellman); series mostly up to 115 µM
# Procedure, shortened: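 AChE inhibition read colorimetrically via DTNB–thiocholine in SH-SY5Y cells. Compound 30 min, substrate 90 min, both 37 C.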
# [7] = target: Nuclear receptor subfamily 1 group I member 2 (Rattus norvegicus) (UniProt Q9R1A7); assay: Rat pregnane X receptor (rPXR) activation by small molecules, qHTS assay (AID 1346983); details: rPXR luciferase reporter cells, One-Glo luminescence, 24 h; max activation: hits give high values; further: nearly all actives have a fitted effect of over 20% in size
# Procedure, shortened: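 Cell-based rPXR activation assay: rPXR cells, 2,000 per well, rested 5hr at 37 C, then exposed to compounds in DMSO for 24 hr at 37 C. Luciferase activity read by One-Glo luminescence after 30 min at room temperature.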
# [8] = target: Nuclear receptor subfamily 1 group I member 2 (Homo sapiens) (UniProt O75469); assay: Human pregnane X receptor (PXR) activation by small molecules, qHTS assay (AID 1346985); details: DPX-2 HepG2 CYP3A4-luciferase, 24 h; series mostly up to 38.3 µM; further: nearly all actives have a fitted effect of over 40% in size; further: potency means the concentration at half of the fitted maximal effect
# Procedure, shortened: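 DPX-2 cells (HepG2 co-transfected with a PXR response element and a CYP3A4-promoter luciferase construct) were seeded at 2,000 per well, rested 5 hr at 37C, then exposed to DMSO-dissolved compounds for 24 hr. Activation was read as luciferase luminescence.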
# [9] = target: Nuclear receptor subfamily 1 group I member 2 (Homo sapiens) (UniProt O75469); assay: CYP3A4 induction through human pregnane X receptor (PXR) by small molecules, qHTS assay (AID 1346984); details: DPX-2 HepG2 PXR, CYP3A4-luciferin luminescence, 24 h; series mostly up to 46.1 µM; further: nearly all actives have a fitted effect of over 40% in size
# Procedure, shortened: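 Quantitative HTS in DPX-2 cells, i.e. HepG2 transfected with PXR response element and CYP3A4-promoter luciferase. Compounds in DMSO incubated 24hr at 37C; then P450-Glo CYP3A4 substrate, 3uM final, 3hr; One-Glo luminescence.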
# [10] = Caspase-3/7 induction in CHO-K1 cells by small molecules, qHTS assay (AID 1346980); details: CHO-K1 caspase-3/7 induction, Caspase-Glo luminescence, 17 h; series mostly up to 92.4 µM; further: nearly all actives have a fitted effect of over 15% in size
# Procedure, shortened: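 Wild-type CHO-K1 cells exposed to compounds for 17hr at 37 C, 5% CO2. Caspase-3/7 activity then measured by Caspase-Glo 3/7 luminescence after 30min at room temperature.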
# Acetylcholinesterase (Homo sapiens), sequence (P22303 whole entry, looked up): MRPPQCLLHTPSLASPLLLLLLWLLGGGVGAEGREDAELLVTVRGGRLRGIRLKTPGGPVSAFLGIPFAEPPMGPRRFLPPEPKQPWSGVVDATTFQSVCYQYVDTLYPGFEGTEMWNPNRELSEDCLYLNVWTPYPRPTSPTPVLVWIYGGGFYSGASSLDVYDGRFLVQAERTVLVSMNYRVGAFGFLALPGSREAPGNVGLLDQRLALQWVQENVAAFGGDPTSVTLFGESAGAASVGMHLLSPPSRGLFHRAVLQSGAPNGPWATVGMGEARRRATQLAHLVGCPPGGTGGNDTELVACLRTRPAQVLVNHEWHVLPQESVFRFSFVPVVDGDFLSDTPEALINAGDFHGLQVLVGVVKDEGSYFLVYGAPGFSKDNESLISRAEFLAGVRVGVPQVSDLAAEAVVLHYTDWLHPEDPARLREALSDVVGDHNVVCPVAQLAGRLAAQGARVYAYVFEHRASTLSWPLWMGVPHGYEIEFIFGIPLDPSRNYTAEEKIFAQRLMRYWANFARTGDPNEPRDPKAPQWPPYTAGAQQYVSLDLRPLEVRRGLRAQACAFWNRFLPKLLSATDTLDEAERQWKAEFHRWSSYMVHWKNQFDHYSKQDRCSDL
# Nuclear receptor subfamily 1 group I member 2 (Homo sapiens), sequence (O75469 whole entry, looked up): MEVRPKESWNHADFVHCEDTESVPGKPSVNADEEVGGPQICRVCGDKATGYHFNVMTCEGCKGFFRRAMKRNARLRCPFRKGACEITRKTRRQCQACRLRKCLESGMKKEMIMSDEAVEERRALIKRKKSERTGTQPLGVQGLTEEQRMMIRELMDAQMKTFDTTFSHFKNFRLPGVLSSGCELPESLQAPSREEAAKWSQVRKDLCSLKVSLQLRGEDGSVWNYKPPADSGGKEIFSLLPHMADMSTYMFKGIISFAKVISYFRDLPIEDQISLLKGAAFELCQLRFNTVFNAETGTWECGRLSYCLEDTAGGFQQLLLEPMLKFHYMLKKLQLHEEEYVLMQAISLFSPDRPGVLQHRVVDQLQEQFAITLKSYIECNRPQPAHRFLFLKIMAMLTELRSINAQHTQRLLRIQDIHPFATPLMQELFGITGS
# Nuclear receptor subfamily 1 group I member 2 (Rattus norvegicus), sequence (Q9R1A7 whole entry, looked up): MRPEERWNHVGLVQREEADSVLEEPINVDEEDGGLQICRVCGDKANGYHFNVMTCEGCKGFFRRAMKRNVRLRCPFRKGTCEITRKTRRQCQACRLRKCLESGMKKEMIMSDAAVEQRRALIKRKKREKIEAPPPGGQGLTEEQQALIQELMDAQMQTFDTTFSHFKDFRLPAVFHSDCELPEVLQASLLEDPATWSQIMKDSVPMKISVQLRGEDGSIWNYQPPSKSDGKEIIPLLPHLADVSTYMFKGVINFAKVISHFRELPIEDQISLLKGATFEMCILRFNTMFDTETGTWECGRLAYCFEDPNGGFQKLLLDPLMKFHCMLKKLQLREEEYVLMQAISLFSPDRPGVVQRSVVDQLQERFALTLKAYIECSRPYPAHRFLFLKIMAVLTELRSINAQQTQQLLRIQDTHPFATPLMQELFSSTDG
smiles,measurement,setting,value
OC(c1ccc(F)cc1)(c1cncnc1)c1ccccc1Cl (stereo unspecified),Potency,[1],inactive
same,Potency,[2],inactive
same,Potency,[3],inactive
same,Potency,[4],inactive
same,Potency,[5],30.6 µM (active)
same,Potency,[6],inactive
CNCC(=O)c1ccc(O)c(O)c1,Potency,[1],inactive
same,Potency,[2],inactive
same,Potency,[3],inactive
same,Potency,[4],inactive
same,Potency,[5],inactive
same,Potency,[6],inactive
CN1CCN(C(=O)O[C@H]2c3nccnc3C(=O)N2c2ccc(Cl)cn2)CC1,Potency,[1],inactive
same,Potency,[2],inactive
same,Potency,[3],inactive
same,Potency,[4],inactive
same,max activation,[7],2%
CCOC(=O)CP(=O)(OCC)OCC,Potency,[1],inactive
same,Potency,[2],inactive
same,Potency,[3],inactive
same,Potency,[4],inactive
same,Potency,[5],inactive
same,Potency,[6],inactive
CC(=O)C(Cl)Cl,Potency,[1],inactive
same,Potency,[2],inactive
same,Potency,[3],inactive
same,Potency,[4],inactive
same,Potency,[5],inactive
COP(=S)(OC)Oc1ccc(S(N)(=O)=O)cc1,Potency,[1],inactive
same,Potency,[2],inactive
same,Potency,[3],inactive
same,Potency,[4],inactive
same,Potency,[5],inactive
CNNC,Potency,[1],inactive
same,Potency,[2],inactive
same,Potency,[3],inactive
same,Potency,[5],inactive
same,Potency,[6],inactive
CCCCN(CCCCO)N=O,Potency,[1],inactive
same,Potency,[2],inactive
same,Potency,[3],inactive
same,Potency,[4],inactive
same,Potency,[5],inactive
same,Potency,[6],inactive
ClC(Cl)C(Cl)Cl,Potency,[1],inactive
same,Potency,[2],inactive
same,Potency,[3],inactive
same,Potency,[4],inactive
same,Potency,[5],55 µM (active)
same,Potency,[6],inactive
O=S(=O)(O)C(F)(F)C(F)(F)C(F)(F)C(F)(F)C(F)(F)C(F)(F)F,Potency,[1],inactive
same,Potency,[2],inactive
same,Potency,[3],inactive
same,Potency,[4],inactive
same,Potency,[5],inactive
same,Potency,[6],inactive
CC(C)NCC(O)c1ccc(N)c(C#N)c1 (stereo unspecified),Potency,[1],inactive
same,Potency,[2],inactive
same,Potency,[3],inactive
same,Potency,[4],inactive
same,Potency,[6],inactive
CCCCC(=O)Cl,Potency,[1],inactive
same,Potency,[2],inactive
same,Potency,[3],inactive
same,Potency,[4],inactive
same,Potency,[5],inactive
same,Potency,[6],inactive
CC(C)(C)OC(=O)c1ncn2c1[C@@H]1CCCN1C(=O)c1c(Br)cccc1-2,Potency,[1],inactive
same,Potency,[2],inactive
same,Potency,[3],inactive
same,Potency,[4],inactive
same,Potency,[5],13.3 µM (active)
same,max activation,[7],-1.76%
same,Potency,[8],15.8 µM (active)
c1cc2c(c(N3CCNCC3)c1)OCCO2,Potency,[1],inactive
same,Potency,[2],inactive
same,Potency,[3],inactive
same,Potency,[4],inactive
same,Potency,[5],inactive
same,max activation,[7],6.77%
same,Potency,[9],inactive
same,Potency,[8],inactive
same,Potency,[6],inactive
CC1(C)C(=O)NC(=O)NC1=O,Potency,[1],inactive
same,Potency,[2],inactive
same,Potency,[3],inactive
same,Potency,[4],inactive
same,Potency,[5],inactive
same,Potency,[6],inactive
CC1(C)CON(Cc2ccccc2Cl)C1=O,Potency,[1],inactive
same,Potency,[2],inactive
same,Potency,[3],inactive
same,Potency,[4],inactive
same,Potency,[5],68.6 µM (active)
same,Potency,[6],inactive
CC1=C(C(=O)O)N2C(=O)[C@@H](N)[C@H]2SC1,"activity change, negative = cytotoxicity",[1],20.6% [at 19 µM]
same,caspase activation,[2],-0.113% [at 19 µM]
same,"activity change, negative = cytotoxicity",[3],7.27% [at 19 µM]
same,"activity change, negative = cytotoxicity",[4],0.509% [at 19 µM]
same,activation,[5],-3.97% [at 19 µM]
CCSC(=O)N(CC)C1CCCCC1,Potency,[1],inactive
same,Potency,[2],inactive
same,Potency,[3],inactive
same,Potency,[4],inactive
same,Potency,[5],inactive
O=[N+]([O-])c1ccc(CBr)cc1,Potency,[1],inactive
same,Potency,[2],inactive
same,Potency,[3],inactive
same,Potency,[4],inactive
same,Potency,[5],inactive
same,Potency,[6],inactive
CNC(=O)Oc1c(C(C)(C)C)cc(C)cc1C(C)(C)C,Potency,[1],inactive
same,Potency,[2],inactive
same,Potency,[3],inactive
same,Potency,[4],inactive
same,Potency,[5],inactive
same,Potency,[6],inactive
O=C1OC(=O)C2C1C1(Cl)C(Cl)=C(Cl)C2(Cl)C1(Cl)Cl (stereo unspecified),Potency,[1],inactive
same,Potency,[2],inactive
same,Potency,[3],inactive
same,Potency,[4],inactive
same,Potency,[5],inactive
same,Potency,[6],inactive
CCOP(=S)(OCC)Oc1nc(Cl)n(C(C)C)n1,Potency,[1],inactive
same,Potency,[2],inactive
same,Potency,[3],inactive
same,Potency,[4],inactive
same,Potency,[5],6.86 µM (active)
COc1cc(OC)nc(NC(=O)NS(=O)(=O)c2ncccc2C(=O)N(C)C)n1,Potency,[1],inactive
same,Potency,[2],inactive
same,Potency,[3],inactive
same,Potency,[4],inactive
same,Potency,[5],inactive
Cc1cc(C)nc(Nc2ccccc2)n1,Potency,[1],inactive
same,Potency,[2],inactive
same,Potency,[3],inactive
same,Potency,[6],inactive
N#CCNCC#N,Potency,[1],inactive
same,Potency,[2],inactive
same,Potency,[3],inactive
same,Potency,[4],inactive
same,Potency,[5],inactive
Cc1ccccc1CO[C@@H]1C[C@@]2(C(C)C)CC[C@]1(C)O2,Potency,[1],inactive
same,Potency,[2],inactive
same,Potency,[3],inactive
same,Potency,[4],inactive
same,Potency,[5],inactive
same,Potency,[6],inactive
Oc1c(Cl)cccc1Cl,Potency,[1],inactive
same,Potency,[2],inactive
same,Potency,[3],inactive
same,Potency,[5],inactive
CCC(C)n1c(=O)[nH]c(C)c(Br)c1=O (stereo unspecified),Potency,[1],inactive
same,Potency,[2],inactive
same,Potency,[3],inactive
same,Potency,[4],inactive
same,Potency,[5],inactive
same,Potency,[6],inactive
CC(C)CP(=S)(S)CC(C)C,Potency,[1],inactive
same,Potency,[2],inactive
same,Potency,[3],48.6 µM (active)
same,Potency,[5],inactive
same,Potency,[6],inactive
O=C(Cc1ccccc1)OCc1ccccc1,Potency,[1],inactive
same,Potency,[2],inactive
same,Potency,[3],inactive
same,Potency,[4],inactive
same,Potency,[5],inactive
COc1cc2c(cc1OC)[C@@]13CCN4CC5=CCO[C@H]6CC(=O)N2[C@H]1[C@H]6[C@H]5C[C@H]43,Potency,[1],inactive
same,Potency,[2],inactive
same,Potency,[3],inactive
same,Potency,[5],21.7 µM (active)
same,max activation,[7],-4.15%
same,Potency,[9],inactive
CN1C(=S)CN=C(c2ccccc2)c2cc(Cl)ccc21,Potency,[1],inactive
same,Potency,[2],inactive
same,Potency,[3],inactive
same,Potency,[5],26.6 µM (active)
same,max activation,[7],-0.756%
same,Potency,[8],14.1 µM (active)
same,Potency,[6],inactive
O=C(Nc1ccccc1)N(Cc1ccc(Cl)cc1)C1CCCC1,Potency,[1],61.1 µM (active)
same,Potency,[2],inactive
same,Potency,[10],inactive
same,Potency,[5],6.11 µM (active)
same,Potency,[6],inactive
CN1CCC(N(Cc2ccccc2)c2ccccc2)CC1,Potency,[2],inactive
same,Potency,[3],inactive
same,Potency,[10],inactive
same,Potency,[4],inactive
same,Potency,[5],inactive
same,Potency,[6],inactive
CN1CCC(O)(c2ccc(F)cc2)C(C(=O)c2ccc(F)cc2)C1 (stereo unspecified),Potency,[2],inactive
same,Potency,[3],inactive
same,Potency,[10],inactive
same,Potency,[4],inactive
same,Potency,[5],13.3 µM (active)
same,max activation,[7],-0.751%
same,Potency,[9],inactive
same,Potency,[8],inactive
same,Potency,[6],inactive
